This is part of a sample that, as a whole, favours compounds with a hit. Of some 83,000 tested, about 20% had one in any assay.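 Note: values are percent growth. 100 is the growth of untreated cells, values between 100 and 0 indicate rising inhibition; between -100 and 0 indicates cell death.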 Activity calls are given as the source filed them. Rule for the calls: active = growth percent below 10; inactive = the rest.
Each molecule was assayed on LOX IMVI melanoma (assay: NCI-60 one-dose screen, 48 h (100 = growth as untreated, 0 = no growth, -100 = all killed)). Settings: 10 µM unless noted.

| Compound | growth |
| --- | --- |
| CCCCN1C=CCN(CCCC)C1 | 68.8% (inactive) |
| Cc1nn(-c2ccccc2)c(Cl)c1/C=N\N=c1/sc2ccccc2n1C | 117% (inactive) |
| COc1cc(CC(=O)n2ncc3ccc(N)cc32)cc(OC)c1OC | 90.1% (inactive) |
| Cn1cc(-c2nc(-c3c[nH]c4c(Cl)nccc34)cs2)c2cc(Br)ccc21 | 73.4% (inactive) |
| CCNc1nc2ccc(Nc3ccnc4cc(Cl)ccc34)cc2[nH]1 | 70.6% (inactive) |
| Cc1ncc(C(=O)Nc2ccc(CN3CCN(C)CC3)c(C(F)(F)F)c2)cc1C#Cc1cnc(N)cc1C#N | -99.9% (active) |
| COc1cc(/C=C\c2cc(/C=C\c3ccc(O)c(OC)c3)n(C(=O)COc3ccccc3)n2)ccc1O | 3.23% (active) |
| C[C@H](c1nc2ccc(N)cc2[nH]1)[C@H]1CC[C@H]2[C@@H]3CCC4=CC(=O)CC[C@]4(C)[C@H]3CC[C@]12C | 84.2% (inactive) |
| CC(c1ccccc1)C(C(=O)c1ccccc1)c1ccccc1 (centres undefined) | 82.3% (inactive) |
| N#CC1=C(N)Oc2c(ccc3ccccc23)C1c1ccccc1Cl (centres undefined) | 27.3% (inactive) |
| N#CC(C(=O)/C(=N/NC(=O)c1ccccc1O)C(C#N)c1ccccc1)c1ccccc1 (centres undefined) | 44.7% (inactive) |
| C[C@@H](Nc1ncnc2ccc(-c3cnc(N)nc3)cc12)c1ccc(F)cc1 | 78.4% (inactive) |
| Cc1cccc(C)c1N=c1oc2ccc(Cl)cc2nc1-c1ccccc1O | 87.9% (inactive) |
| COc1cc(C2C3=C(COC3=O)N(CCO)c3cc4c(cc32)CCC4)cc(OC)c1OC (centres undefined) | 21.6% (inactive) |
| COc1cc2cc(Oc3cccc(NC(=O)Nc4cc(C(F)(F)F)cc(C(F)(F)F)c4)c3)c(C)nc2cc1OC | 1.98% (active) |
| Cc1cc(Cl)nc(N(CCNc2ccnc3cc(Cl)ccc23)Cc2ccccn2)n1 | 58.4% (inactive) |
| COc1ccc(C(=O)c2cc(OC)c(OC)c(OC)c2)cc1O | 15.4% (inactive) |
| N#C/C(=C\c1ccc([N+](=O)[O-])s1)c1nc2cc(Br)ccc2s1 | -54.1% (active) |
| Brc1ccc2[nH]cc(-c3cncn3CCc3ccccc3)c2c1 | 64.1% (inactive) |

| Compound | growth |
| --- | --- |
| Cc1c(C)c([N+](=O)[O-])c(C)c([N+](=O)[O-])c1C | 99.6% (inactive) |
| COc1ccc(C(=O)CC#N)cc1 | 94.7% (inactive) |
| O=C(/C=C/c1c(-c2ccc(Cl)cc2)nn(-c2ccccc2)c1C(F)(F)F)c1ccc(Cl)cc1 | 75% (inactive) |
| Cc1ccc(NS(=O)(=O)c2ccc(-c3cnc(C4CC4)o3)cc2)cc1C(F)(F)F | 55.9% (inactive) |
| CC(C)c1ccc(Nc2ccc3c(OCCCN4CCN(C)CC4)cccc3n2)cc1 | -70.7% (active) |
| CCN(c1ccccc1)S(=O)(=O)c1cc([N+](=O)[O-])ccc1Cl | 52.4% (inactive) |
| C=C1C(=O)O[C@H]2[C@H]1CC/C(CNS(=O)(=O)c1cccc3ccccc13)=C\CC[C@@]1(C)O[C@@H]21 | 14.3% (inactive) |
| COc1cc(C(=O)Nc2cc3c(cc2Oc2cc(C)cc(C)c2)C(=O)N(C)[C@@H](CC(=O)N(C)O)C(=O)N3)c(Br)c(OC)c1OC | -41.5% (active) |
| Cc1c2cc[nH]c(=O)c2c(C)c2c1[nH]c1cc(OCCN3CCN(C)CC3)ccc12 | -62.3% (active) |
| Cn1cc(-c2csc(-c3c[nH]c4ccccc34)n2)c2ccnc(Cl)c21 | 82.6% (inactive) |
| COc1ccc2nc(-c3ccc(-c4noc(-c5cc(OC)c(OC)c(OC)c5)n4)cc3)[nH]c2c1 | 67.5% (inactive) |
| Cn1cc(-c2nc(-c3c[nH]c4c(Cl)nccc34)cs2)c2cc(F)ccc21 | 109% (inactive) |
| O=C1NN(C(=O)c2ccccc2)C(c2ccc(Cl)c(Cl)c2)=C/C1=C\c1ccc([N+](=O)[O-])cc1 | 86.9% (inactive) |
| COc1ccc(OC)c(CCn2cncc2-c2c[nH]c3ccccc23)c1 | 79.6% (inactive) |
| N#Cc1c(-c2cccc([N+](=O)[O-])c2)nc(SCC(=O)c2ccc(Cl)cc2)[nH]c1=O | 96% (inactive) |
| COC(=O)c1ccc2c(c1)[n+](=O)c(C(C)=O)c(C(F)(F)F)n2[O-] | -95.3% (active) |
| C#Cc1cccc(NC(=O)Nc2cccc(NC(=O)CCl)c2)c1 | -93.8% [8.25 µM] (active) |
| Cc1nc2sccn2c1-c1cn2ccsc2n1 | 98.4% (inactive) |

These molecules were tested on SK-MEL-28 melanoma in the same assay as above. Settings: 10 µM unless noted.

| Compound | growth |
| --- | --- |
| CCCCN1C=CCN(CCCC)C1 | 40% (inactive) |
| Cc1nn(-c2ccccc2)c(Cl)c1/C=N\N=c1/sc2ccccc2n1C | 103% (inactive) |
| COc1cc(CC(=O)n2ncc3ccc(N)cc32)cc(OC)c1OC | 99.9% (inactive) |
| Cn1cc(-c2nc(-c3c[nH]c4c(Cl)nccc34)cs2)c2cc(Br)ccc21 | 88.9% (inactive) |
| CCNc1nc2ccc(Nc3ccnc4cc(Cl)ccc34)cc2[nH]1 | 99.5% (inactive) |
| Cc1ncc(C(=O)Nc2ccc(CN3CCN(C)CC3)c(C(F)(F)F)c2)cc1C#Cc1cnc(N)cc1C#N | -94.6% (active) |
| COc1cc(/C=C\c2cc(/C=C\c3ccc(O)c(OC)c3)n(C(=O)COc3ccccc3)n2)ccc1O | 18.4% (inactive) |
| C[C@H](c1nc2ccc(N)cc2[nH]1)[C@H]1CC[C@H]2[C@@H]3CCC4=CC(=O)CC[C@]4(C)[C@H]3CC[C@]12C | 89.4% (inactive) |
| CC(c1ccccc1)C(C(=O)c1ccccc1)c1ccccc1 (centres undefined) | 94% (inactive) |
| N#CC1=C(N)Oc2c(ccc3ccccc23)C1c1ccccc1Cl (centres undefined) | 50.5% (inactive) |
| N#CC(C(=O)/C(=N/NC(=O)c1ccccc1O)C(C#N)c1ccccc1)c1ccccc1 (centres undefined) | 83.7% (inactive) |
| C[C@@H](Nc1ncnc2ccc(-c3cnc(N)nc3)cc12)c1ccc(F)cc1 | 92.5% (inactive) |
| Cc1cccc(C)c1N=c1oc2ccc(Cl)cc2nc1-c1ccccc1O | 93.4% (inactive) |
| COc1cc(C2C3=C(COC3=O)N(CCO)c3cc4c(cc32)CCC4)cc(OC)c1OC (centres undefined) | 54.3% (inactive) |
| COc1cc2cc(Oc3cccc(NC(=O)Nc4cc(C(F)(F)F)cc(C(F)(F)F)c4)c3)c(C)nc2cc1OC | 7.66% (active) |
| Cc1cc(Cl)nc(N(CCNc2ccnc3cc(Cl)ccc23)Cc2ccccn2)n1 | 62.1% (inactive) |
| COc1ccc(C(=O)c2cc(OC)c(OC)c(OC)c2)cc1O | 57.6% (inactive) |
| N#C/C(=C\c1ccc([N+](=O)[O-])s1)c1nc2cc(Br)ccc2s1 | 12% (inactive) |
| Brc1ccc2[nH]cc(-c3cncn3CCc3ccccc3)c2c1 | 69.6% (inactive) |

| Compound | growth |
| --- | --- |
| Cc1c(C)c([N+](=O)[O-])c(C)c([N+](=O)[O-])c1C | 104% (inactive) |
| COc1ccc(C(=O)CC#N)cc1 | 114% (inactive) |
| O=C(/C=C/c1c(-c2ccc(Cl)cc2)nn(-c2ccccc2)c1C(F)(F)F)c1ccc(Cl)cc1 | 103% (inactive) |
| Cc1ccc(NS(=O)(=O)c2ccc(-c3cnc(C4CC4)o3)cc2)cc1C(F)(F)F | 64.1% (inactive) |
| CC(C)c1ccc(Nc2ccc3c(OCCCN4CCN(C)CC4)cccc3n2)cc1 | 13.7% (inactive) |
| CCN(c1ccccc1)S(=O)(=O)c1cc([N+](=O)[O-])ccc1Cl | 88.8% (inactive) |
| C=C1C(=O)O[C@H]2[C@H]1CC/C(CNS(=O)(=O)c1cccc3ccccc13)=C\CC[C@@]1(C)O[C@@H]21 | 2.74% (active) |
| COc1cc(C(=O)Nc2cc3c(cc2Oc2cc(C)cc(C)c2)C(=O)N(C)[C@@H](CC(=O)N(C)O)C(=O)N3)c(Br)c(OC)c1OC | -49.1% (active) |
| Cc1c2cc[nH]c(=O)c2c(C)c2c1[nH]c1cc(OCCN3CCN(C)CC3)ccc12 | 5.74% (active) |
| Cn1cc(-c2csc(-c3c[nH]c4ccccc34)n2)c2ccnc(Cl)c21 | 85.1% (inactive) |
| COc1ccc2nc(-c3ccc(-c4noc(-c5cc(OC)c(OC)c(OC)c5)n4)cc3)[nH]c2c1 | 51.3% (inactive) |
| Cn1cc(-c2nc(-c3c[nH]c4c(Cl)nccc34)cs2)c2cc(F)ccc21 | 112% (inactive) |
| O=C1NN(C(=O)c2ccccc2)C(c2ccc(Cl)c(Cl)c2)=C/C1=C\c1ccc([N+](=O)[O-])cc1 | 111% (inactive) |
| COc1ccc(OC)c(CCn2cncc2-c2c[nH]c3ccccc23)c1 | 90.3% (inactive) |
| N#Cc1c(-c2cccc([N+](=O)[O-])c2)nc(SCC(=O)c2ccc(Cl)cc2)[nH]c1=O | 107% (inactive) |
| COC(=O)c1ccc2c(c1)[n+](=O)c(C(C)=O)c(C(F)(F)F)n2[O-] | 27% (inactive) |
| C#Cc1cccc(NC(=O)Nc2cccc(NC(=O)CCl)c2)c1 | 48.5% [8.25 µM] (inactive) |
| Cc1nc2sccn2c1-c1cn2ccsc2n1 | 104% (inactive) |
